Compound activity as filed in PubChem BioAssay.
Rtt109 Vps75: inhibitors of Candida albicans Rtt109/Vps75 histone acetyltransferase | Q5AAJ8 | purified Rtt109/Vps75, ThioGlo CoA-SH fluorescence, 4 h | inhibition, % at 34.9 µM | 0.16% of 330,000 active | AID 540336;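 active means inhibition of at least 50% in every replicate; inconclusive means best replicate reaches 50% inhibition but some replicates fall short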
Target sequence (Q5AAJ8 whole entry, looked up): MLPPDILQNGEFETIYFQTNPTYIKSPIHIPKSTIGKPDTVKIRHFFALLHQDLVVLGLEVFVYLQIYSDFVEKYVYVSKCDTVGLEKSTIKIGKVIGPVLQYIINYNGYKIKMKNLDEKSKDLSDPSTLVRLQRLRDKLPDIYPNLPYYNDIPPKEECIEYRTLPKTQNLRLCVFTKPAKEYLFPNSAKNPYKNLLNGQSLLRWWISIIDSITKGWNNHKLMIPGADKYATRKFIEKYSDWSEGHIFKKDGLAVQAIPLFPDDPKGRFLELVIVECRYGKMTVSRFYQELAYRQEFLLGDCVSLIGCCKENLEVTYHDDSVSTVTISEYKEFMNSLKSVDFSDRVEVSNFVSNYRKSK
Glyco luc inh: blocks N-linked glycosylation in D54 reporter cells; D54 ERlucT glycosylation luciferase reporter, 24 h; percent of 100 nM tunicamycin response; reporter increase, % at 12.5 µM; 0.23% of 360,000 active; AID 588692;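 active means mean luciferase reporter signal, scaled so untreated is 0 and the glycosylation-blocking control 100, at or above a set limit in every replicate; inconclusive means mean reaches the limit but not every replicate does; inactive means mean below the limit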;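 further: luciferase carries N-glycosylation sites so blocking glycosylation raises the light; 0% = median of neutral control wells and 100% = median of 100 nM tunicamycin wells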
PglD DTNB: inhibitors of Campylobacter jejuni PglD acetyltransferase | purified PglD enzyme, DTNB colorimetric CoA detection | 0.098% of 360,000 active | inhibition, % at 12.5 µM; in the data active means inhibition above about 16%, passing the limit was not always enough; inconclusive means no clear call, values can overlap the other calls
DENV2 CPE: inhibitors of DENV2 cytopathic effect; DENV2-infected cells, cytopathic effect rescue, plate reader; CPE inhibition, % at 9.99 µM; 1.7% of 350,000 active; in the data active means CPE inhibition above about 20%, passing the limit was not always enough; inconclusive means no clear call, values can overlap the other calls; tested in BHK-21 cells;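 further: 0% = median of neutral control wells and 100% = median of positive control wells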
The depositor's hits bear a star; ? = inconclusive; / = no result given; ! = not active in a repeat. Shown is part of a subset that was picked to be rich in hits.

SMILES	Rtt109 Vps75	Glyco luc inh	PglD DTNB	DENV2 CPE
COc1ccc(NC(=O)N(C)C[C@H]2OCCCC[C@@H](C)Oc3ccc(NC(=O)Nc4ccc5c(c4)OCO5)cc3C(=O)N([C@@H](C)CO)C[C@H]2C)cc1	/	/	1	70*
CN(C)CC#Cc1ccc([C@H]2[C@H](CO)N3CCCCN(C(=O)c4ccc5c(c4)OCO5)C[C@@H]23)cc1	/	/	-21	?
O=[N+]([O-])c1ccc(O)c(C=Nc2cccc3ccccc23)c1	3	7	0	10
C[C@H]1CCCCO[C@@H](CN(C)C(=O)CCCN(C)C)[C@@H](C)CN([C@@H](C)CO)C(=O)c2cc(NS(=O)(=O)c3ccc(F)cc3)ccc2O1	/	/	-3	-10
COC(=O)C(CC#Cc1ccc2c(c1)[C@]1(C(=O)N2)[C@H](c2ccc(OCCO)cc2)N2[C@H](c3ccccc3)[C@H](c3ccccc3)OC(=O)[C@H]2[C@@H]1C(=O)N1CCCCCCC1)C(=O)OC	/	/	2	4
O=C(C1CC1)N1CC[C@@H]2[C@H]1c1cc(-c3ccc(F)cc3)ccc1N[C@@H]2CO	/	/	-1	122*
O=C(NCc1cccs1)c1ccccc1	-5	3	3	/
Cc1ccccc1OCC(=O)OCC(=O)NCCNC(=O)COC(=O)COc1ccccc1C	3	2	/	44*
CO[C@@H]1CN(C)C(=O)c2ccc(NC(=O)C3CCCC3)cc2OC[C@H](C)NC[C@H]1C	/	/	1	-4
O=C(NCC[C@H]1CC[C@H](NC(=O)C2CC2)[C@@H](CO)O1)c1cnccn1	/	/	1	2
COc1ccc(CN2CCC[C@]3(N[C@H](c4ccc(OC)cc4)[C@@H]4C(=O)N(C)C(=O)[C@@H]43)C2=O)cc1	/	0	0	27*
O=C1N[C@@H](c2ccccc2)COCc2cn(nn2)CC[C@@H]1Cc1ccccc1	/	/	/	3
C[C@@H]1CN([C@@H](C)CO)C(=O)CCCn2nncc2CO[C@H]1CN(C)Cc1cccc2c1OCCCO2	/	1	-1	45*!
CCCc1cn([C@H]2C[C@@H]3O[C@H](CO)CC[C@@H]3O[C@@H]2CCc2ccc(-c3ccc(OC)cc3)cc2)nn1	/	/	/	3
CN(C)c1ccc2c(c1)[C@@H]1C[C@@H](CC(=O)NCc3ccncc3)O[C@H](CO)[C@@H]1O2	/	/	-1	-6
CCC(=O)Nc1ccc2c(c1)C(=O)N(C)C[C@@H](OC)[C@@H](C)CN(C(C)=O)[C@H](C)CO2	/	/	5	16
O=C(Cc1ccc(F)cc1)Nc1cccc2cccnc12	63*	-3	-12	/
CCOc1ccc(C(=O)/C=C/c2ccc(OC)c(OC)c2)cc1	-3	14	/	-3
C/C=C/c1ccc([C@@H]2[C@@H](CNC(=O)C3CC3)N(C(=O)CC)[C@H]2CO)cc1	/	/	5	26*
COc1ccc(CNC(=O)C[C@H]2C=C[C@H](NC(=O)c3ccc4c(c3)OCO4)[C@H](CO)O2)cc1	/	/	/	61*
COc1ccc(C(=O)Nc2ccnn2C2CCN(C(=O)c3cnsn3)CC2)cc1	0	0	0	40*
CCOC(=O)N1CCN(Cc2c(O)ccc3ccccc23)CC1	133*	-1	6	3
C[C@@H]1CN([C@H](C)CO)C(=O)c2cc(NC(=O)Nc3cccc4ccccc34)ccc2O[C@H]1CN(C)C(=O)Nc1ccc2c(c1)OCO2	/	/	2	15
O=C(C[C@@H]1C[C@@H]2c3cc(NC(=O)c4ccc5c(c4)OCO5)ccc3O[C@@H]2[C@H](CO)O1)NC1CCCC1	/	/	1	38*
Cc1ccc(/C=C2/C(=O)ON=C2c2ccccc2)o1	21	17	/	42*
SMILES	Rtt109 Vps75	Glyco luc inh	PglD DTNB	DENV2 CPE
C[C@@H]1CCCCO[C@@H](CN(C)S(=O)(=O)c2ccc(Cl)cc2)[C@@H](C)CN([C@H](C)CO)C(=O)c2cc(NS(C)(=O)=O)ccc2O1	/	/	-2	22*
C[C@H]1CN([C@@H](C)CO)C(=O)Cc2cc(NC(=O)CCN3CCOCC3)ccc2O[C@@H]1CN(C)Cc1ccc2c(c1)OCO2	/	/	-2	-2
Cc1ccc(C(=O)c2c3ccc(C(F)(F)F)cc3[n+]([O-])n2CCCN)cc1	-3	0	-3	-15
COc1ccc(CC(=O)N(Cc2ccccc2)c2ccc(C)cc2)cc1S(=O)(=O)N1CCOCC1	2	21	-7	-5
CCN(C[C@H]1[C@@H](c2ccccc2)[C@H](CO)N1C(C)=O)C(=O)c1ccccn1	/	/	1	-9
Cc1ccc(S(=O)(=O)N(C)C[C@H]2Oc3c(NS(=O)(=O)c4cccs4)cccc3C(=O)N([C@@H](C)CO)C[C@H]2C)cc1	/	/	3	6
[N-]=[N+]=NCc1ccccc1C[C@]1(C(=O)NCc2ccccc2)COC(c2ccc(OCCCO)cc2)=N1	/	/	-4	9
C[C@H](CO)N1C[C@H](C)[C@@H](CN(C)CC2CCCCC2)Oc2ccc(NC(=O)Nc3ccc4c(c3)OCO4)cc2CC1=O	/	/	1	29*
CNC[C@H]1Oc2ccc(NC(=O)Nc3ccc(OC)cc3)cc2C(=O)N([C@H](C)CO)C[C@H]1C	/	/	1	/
COCC(=O)Nc1ccc2c(c1)OC[C@@H](C)N(Cc1cncnc1)C[C@@H](C)[C@H](OC)CN(C)C2=O	/	/	/	22*
COc1cccc(NC(=O)N2C[C@H](O)COC[C@@H]3O[C@H](CC(=O)NC4Cc5ccccc5C4)CC[C@H]32)c1	/	/	1	-1
COc1ccc2c3c(n(C)c2c1)[C@@H](CO)N(Cc1ccc(F)cc1)CC31CN(CC2CCOCC2)C1	/	/	/	99*
C[C@H](CO)N1C[C@H](C)[C@H](CN(C)Cc2ccc(C(F)(F)F)cc2)Oc2ccc(NS(=O)(=O)c3cn(C)cn3)cc2CC1=O	/	/	0	-7
CCNC(=O)N(C)C[C@H]1N[C@@](CC)(C(=O)OC)[C@H]2C(=O)N(Cc3ccccc3)C(=O)[C@@H]12	4	0	-2	29*
C[C@@H]1CCCCO[C@@H](CN(C)Cc2ccccc2)[C@@H](C)CN([C@@H](C)CO)C(=O)c2cc(NC(=O)CCCN(C)C)ccc2O1	/	/	-1	-7
Cc1ccc2c(c1)CO[C@]21O[C@H](CCO)C[C@H](O)[C@H]1O	/	2	6	44*
N#Cc1c(Nc2ccccc2)s[nH]c1=O	111*	-3	/	3
Cc1cc(C(=O)N/N=C/c2c3ccccc3cc3ccccc23)n[nH]1	1	45*	3	-5
CCOc1ccc(/C=N/NC(=O)c2ccccc2O)cc1CN1CC2CC(C1)c1cccc(=O)n1C2 (centres undefined)	2	1	5	58*
